Measurements published in PubChem BioAssay AID743315 (Broad Institute, 2014).
Results with a measured potency or affinity are listed apart. The source made the active and inactive calls.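 Rule for the calls: active = cell killing, with a fitted active concentration at or below twice the top valid dose tested; inconclusive = flat curve with moderate cell loss, or an unreliable fit; inactive = effect in the rising direction, plus the rest.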

Assay: HEK293T cell cytotoxicity, dose response, cytotoxicity control, plate reader, dry powder, set 10 (AID 743315)
Conditions: HEK293T viability, CellTiter-Glo ATP luminescence, 72 h; series mostly up to 26 µM

Row | SMILES | outcome
1 | CCOc1ccc(OCCn2c(=S)[nH]c3ccccc32)cc1 | inactive
2 | Cc1ccc(OCCn2c(=S)[nH]c3ccccc32)c(C(C)C)c1 | inactive
3 | c1ccc(OCCn2cnc3ccccc32)cc1 | inactive
